Screens from PubChem.
CRFBP-R2 agonist = agonists of human CRF-binding protein/CRF-R2 receptor complex; HEK293 CRF-R2/CRF-BP, calcium dye fluorescence (FLIPR); percent of saturating CRF peptide response; activation, % at 13.2 µM; actives 0.46% (n = 350,000);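 active = activation of at least 50%, plus an integration ratio under a set limit after plate pattern correction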;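 also: plate controls were neutral control wells without compound for no effect and CRF at EC100 for full effect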
IDE cell activ = activators of human insulin-degrading enzyme in cells; P14735; HEK cells, FAbeta-B cleavage, fluorescence polarization; 0% vehicle, 100% cell-free pure enzyme wells; activation, % at 5.96 µM; actives 0.073% (n = 340,000);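 active = activation above the mean of all tested compounds plus 3 SD, set per screening campaign, cut at about 17% in these data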
Target sequence (P14735 whole entry, looked up): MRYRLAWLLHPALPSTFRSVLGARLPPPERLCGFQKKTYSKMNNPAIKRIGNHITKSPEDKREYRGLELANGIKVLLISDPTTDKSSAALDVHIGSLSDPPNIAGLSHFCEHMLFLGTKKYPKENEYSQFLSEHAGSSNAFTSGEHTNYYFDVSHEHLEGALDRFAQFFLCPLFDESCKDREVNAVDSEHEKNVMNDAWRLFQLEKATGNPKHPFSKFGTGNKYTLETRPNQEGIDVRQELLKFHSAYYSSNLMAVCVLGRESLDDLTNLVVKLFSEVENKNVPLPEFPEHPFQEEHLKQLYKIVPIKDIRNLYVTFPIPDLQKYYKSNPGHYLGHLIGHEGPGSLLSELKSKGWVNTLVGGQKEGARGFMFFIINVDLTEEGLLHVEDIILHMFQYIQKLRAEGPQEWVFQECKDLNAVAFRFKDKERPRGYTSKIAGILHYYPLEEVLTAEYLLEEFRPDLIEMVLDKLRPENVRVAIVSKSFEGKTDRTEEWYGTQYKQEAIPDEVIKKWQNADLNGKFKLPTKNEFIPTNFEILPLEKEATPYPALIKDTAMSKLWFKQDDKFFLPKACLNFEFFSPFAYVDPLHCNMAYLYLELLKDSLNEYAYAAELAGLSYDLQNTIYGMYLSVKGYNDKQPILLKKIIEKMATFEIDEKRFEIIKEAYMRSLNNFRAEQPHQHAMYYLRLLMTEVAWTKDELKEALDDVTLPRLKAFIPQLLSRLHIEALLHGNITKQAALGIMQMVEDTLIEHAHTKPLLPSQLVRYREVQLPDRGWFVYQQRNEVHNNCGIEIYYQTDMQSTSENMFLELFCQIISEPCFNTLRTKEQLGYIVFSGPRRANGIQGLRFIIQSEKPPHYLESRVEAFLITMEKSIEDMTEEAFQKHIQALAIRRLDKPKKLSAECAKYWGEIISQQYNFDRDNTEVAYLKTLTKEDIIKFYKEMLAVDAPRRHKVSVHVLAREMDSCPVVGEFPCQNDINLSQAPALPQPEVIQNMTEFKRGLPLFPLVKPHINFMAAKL
IDE inh = inhibits human insulin-degrading enzyme in HEK cells. P14735. AID 434962. inhibition, % at 5.59 µM. actives 0.41% (n = 320,000). FAbetaB cleavage, fluorescence polarization;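 active = percent inhibition above the average of all tested compounds plus 3 SD, set per screening campaign, cut at about 16% in these data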;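 also: IDE supplied by intact live HEK cells; FP after avidin binding of uncleaved biotin substrate so inhibition keeps polarization high; 0% = DMSO wells and 100% = 60 µM reference IDE inhibitor Ii1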
TPT1 inh = inhibitors of Candida albicans tRNA 2'-phosphotransferase TPT1. recombinant caTPT1, FP RNA substrate dephosphorylation. inhibition, % at 5 µM. actives 0.81% (n = 300,000);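 active = inhibition above the mean of all tested compounds plus 3 SD, set per screening campaign, cut at about 24% in these data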;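 also: plate controls were DMSO alone for no effect and ferristatin control at 100 nM for full effect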
HNF4A DNA FP = change in binding of human HNF4 alpha to DNA. P41235. actives 0.3% (n = 360,000). HNF4a-FITC DNA binding, fluorescence polarization, 1 h. AID 1224865. activity change, % at 10 µM; in the data active = activity change above about 30%, passing the limit was not always enough
caTPT1 confirm = confirmation of Candida albicans TPT1 inhibitors; shares compounds with TPT1 inh; recombinant caTPT1, fluorescence polarization, RNase T1 coupled; inhibition, % at 5 µM; actives 74% (n = 2,400); AID 2149;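 active = inhibition above the primary screen limit, the mean inhibition of all tested compounds plus 3 SD, cut at about 25% in these data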
RNase T1 counter = counter-screen for TPT1 inhibitors: inhibitors of Aspergillus oryzae RNase T1; shares compounds with TPT1 inh; RNase T1 cleavage, fluorescence polarization, 1536-well; inhibition, % at 5 µM; actives 83% (n = 2,400); AID 2153;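 active = inhibition above the solvent-only control well mean plus 3 SD, limit set per screening run, cut at about 23% in these data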;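 also: plate controls were DMSO wells with enzyme for no effect and wells without RNase T1 for full effect; inhibitors block cleavage so intact labeled substrate keeps polarization high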
The depositor's hits bear a star; . = no result shown; + = active, no number. The list is not random: actives were taken first. Their share in the collection is about 1.4%.

SMILES	CRFBP-R2 agonist	IDE cell activ	IDE inh	TPT1 inh	HNF4A DNA FP	caTPT1 confirm	RNase T1 counter
CCNc1ccc(Br)cc(C(=O)/C=C/c2ccc(Cl)cc2)c1=O	7.3	-2.3	1.7	64.3*	-1.4	45.7*	70.6*
COCCNC(=S)N/N=C/c1ccc(-c2ccc([N+](=O)[O-])cc2)o1	70.0*	-3.5	0.3	46.9*	20.5	50.5*	63.4*
O=C(NC(Sc1ccc(Cl)cc1)C(=O)O)c1ccccc1 (configuration not stated)	20.1	.	.	.	-2.3	.	.
Cc1nnc(N/N=C/c2ccco2)n1N	-0.5	4.2	5.4	69.7*	1.2	11.1	16.8
CCCN1C(=O)S/C(=C\c2ccc(N3CCOCC3)o2)C1=O	28.6	-79.3	-0.1	+	127.4	187.5*	168.5*
COc1cc(/C=C(\C#N)C(=O)N2CCc3ccccc32)ccc1O	1.1	-29.5	13.5	36.4*	0.3	70.8*	76.1*
CCCCn1c(/C=C/c2ccco2)nc2ccccc21	9.9	-0.3	7.3	22.7	3.3	.	.
CCN(CC)c1ccc(C=C(c2nnnn2-c2ccc(C)cc2)c2nnnn2-c2ccc(C)cc2)cc1	22.7	-0.7	2.1	76.6*	19.8	72.7*	84.5*
CCOC(=O)C(=COC(=O)c1ccccc1)NC(=O)Cc1ccccc1	-0.8	-0.5	.	.	-2.4	.	.
Cn1c(SCC(=O)Nc2cccc(F)c2)nc2c(c1=O)SCC2	-8.0	1.2	8.9	-0.3	1.1	.	.
CCCC1=NN2C(=N)/C(=C\c3ccc(SCc4ccco4)o3)C(=O)N=C2S1	33.2	-35.0	17.8*	43.0*	29.8	47.3*	60.2*
CCOC(=O)/C=c1\s/c(=C\c2ccc(C(=O)OC)cc2)c(=O)n1CC(=O)Nc1ccccc1	0.0	-0.2	4.9	8.2	7.6	.	.
COc1ccc(CN2CCCC(C(=O)N3CCCCC3)C2)cc1OC (configuration not stated)	-0.3	3.7	3.7	2.2	-2.1	.	.
COCCCn1c(=O)c2sccc2n2c(CCCC(=O)NCc3cccc(OC)c3)nnc12	1.1	3.1	-1.1	0.6	-0.7	.	.
CCOC(=O)N1CCN(c2cc(=O)n(C3CCCCC3)c(=O)[nH]2)CC1	-0.3	-2.3	-1.9	-3.9	1.2	.	.
O=C1/C(=C/C=C/c2ccco2)SC(=S)N1c1ccc(O)cc1	1.0	-1.3	1.0	27.6*	-2.9	49.7*	56.5*
COC(=O)Cc1cc(C)cc2c(=O)cc(-c3ccoc3)oc12	-0.1	.	7.9	33.5*	91.3	53.0*	66.4*
CC(C)CN(C(=O)COC(=O)c1cncc(Br)c1)c1c(N)n(Cc2ccccc2)c(=O)[nH]c1=O	1.9	3.1	9.2	-0.7	-1.7	.	.
COC(=O)CSCc1nc2ccccc2[nH]c1=O	21.5	-2.3	11.6	64.4*	23.6	61.0*	72.0*
CCCN(CCC)C(=O)c1cn(C)c2ccc(S(=O)(=O)N3CCCC3)cc2c1=O	-1.4	5.3	2.8	1.8	1.7	.	.
CCOC(=O)[C@@H]1[C@H]2COc3ccc(Br)cc3[C@@H]2N2C(=O)N(c3ccc(C)cc3)C(=O)[C@@]12C	0.4	3.7	-1.8	.	-0.9	.	.
COc1ccc(CNC(=O)/C=C/c2cc([N+](=O)[O-])ccc2OC(F)F)cc1	-0.1	4.0	-1.0	-1.7	-1.2	.	.
CCN(CC)c1nc(C)c(C(=S)Nc2cc([N+](=O)[O-])ccc2Cl)s1	23.1	-11.0	1.5	28.3*	47.2*	61.0*	73.2*
CNC(=O)c1c(NC(=O)c2ccc(S(=O)(=O)N3CCCCC3C)cc2)sc2c1CCN(C)C2 (configuration not stated)	10.8	4.0	0.1	8.2	4.2	.	.
O=C(Cc1ccc(Cl)c(Cl)c1)Nc1cccc(S(=O)(=O)N2CCOCC2)c1	-0.6	-0.7	4.4	61.8*	-1.9	1.1	3.4
Cc1nn(CC(=O)c2ccc(Cl)s2)c(C)c1[N+](=O)[O-]	-3.1	4.1	3.0	43.1*	15.3	40.4*	49.4*
CCOC(=O)N1c2ccccc2Sc2ccccc21	-1.9	1.0	2.6	2.7	-1.5	.	.
Cc1cccc2sc(NC(=O)C3CCCN(S(=O)(=O)c4cccc5nonc45)C3)nc12 (configuration not stated)	2.7	1.6	-0.2	43.4*	21.0	39.0*	48.8*
CCN1c2ccc(S(=O)(=O)N3CCOCC3)cc2N(Cc2ccc(OC)cc2)C1C (configuration not stated)	-1.3	-6.4	1.8	31.9*	4.0	48.3*	59.4*
